Activity calls are given as the source filed them. How the source made its calls: active means hit-call score of the fitted dose curve at least 0.9, where 1 is the maximum; inactive means score below 0.9.

Experimental findings from PubChem BioAssay (EPA / NIEHS) are described below.

Assay [1] is described as follows: APR_HepG2_CellLoss_72hr: Apredica 72-hour HepG2 Assay for Cell Loss (AID 2282915). As to conditions: high-content imaging. The procedure, abridged: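 HepG2 cells were exposed for 72 hr to compounds at 0.39–200 uM (ten concentrations, duplicate) in 0.5% v/v final DMSO. Nuclei were stained with Hoechst 33342 after 3.7% formaldehyde fixation, imaged at 20x, and counted; fits bidirectional versus DMSO.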

Assay [2] in a line: APR_HepG2_MitoMembPot_72hr: Apredica 72-hour HepG2 Assay for Mitochondrial Membrane Potential (AID 2282917). The following applies: imaging, actives raise or lower the signal. Summed up:
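HepG2 cells exposed 72 h to compounds at 0.39–200 uM (0.5% v/v DMSO, duplicates); MitoTracker Red CMXRos 250 nM loaded 30 min before 3.7% formaldehyde fixation, imaged by HCS fluorescence. Bidirectional fit versus DMSO.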

Assay [3] in a line: APR_HepG2_MitoticArrest_72hr: Apredica 72-hour HepG2 Assay for Mitotic Arrest (AID 2282918). As to conditions: high-content imaging, actives raise or lower the signal. Summed up:
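Read-out is phospho-histone H3 immunofluorescence with Hoechst nuclear segmentation, imaged at 20x. Human HepG2 liver cells received ten concentrations (0.39–200 uM, final DMSO 0.5% v/v) for 72 hr before fixation. Gain or loss of signal was fitted relative to DMSO.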

A short description of assay [4]: APR_HepG2_MicrotubuleCSK_72hr: Apredica 72-hour HepG2 Assay for Microtubule CSK Stabilty (AID 2282919). The following applies: HepG2 microtubule cytoskeleton, high-content imaging, actives raise or lower the signal. Summed up:
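HepG2 human liver cells were dosed for 72 h at ten concentrations from 0.39 to 200 uM in duplicate (0.5% v/v DMSO final). Fixed, permeabilized cells were immunostained for alpha-tubulin (Cy5) with a Hoechst counterstain and imaged at 20x.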

A short description of assay [5]: APR_HepG2_P-H2AX_24hr: Apredica 24-hour HepG2 Assay for H2AX Phosphorylation (AID 2282920). The following applies: high-content imaging, actives raise or lower the signal. Summed up:
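HepG2, 24 hr, cpd 0.39–200 uM (10 conc, duplicate), DMSO 0.5% v/v final. Fix 3.7% formaldehyde, Triton X-100 permeabilize, anti-phospho-H2A.x 1:200 + Hoechst 2 ug/mL. Imaged, bidirectional fit vs DMSO.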

A short description of assay [6]: APR_HepG2_StressKinase_72hr: Apredica 72-hour HepG2 Assay for Stress Kinase (AID 2282921). As to conditions: HepG2 stress kinase (phospho-c-Jun) imaging, actives raise or lower the signal. Summed up: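 Fluorescence intensity of Cy3-tagged anti-phospho-c-Jun antibody, quantified per cell from Hoechst-defined nuclei across six images per well, served as the read-out following 72 h exposure (0.39–200 uM, 0.5% v/v DMSO).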

The nature of assay [7]: APR_HepG2_StressKinase_24hr: Apredica 24-hour HepG2 Assay for Stress Kinase (AID 2282922). As to conditions: HepG2 stress kinase (phospho-c-Jun) imaging, actives raise or lower the signal. The procedure, abridged: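 HepG2 cells exposed 24 hr to compound at 0.39–200 uM (10 concentrations, duplicate), 0.5% v/v DMSO final. Fixed in 3.7% formaldehyde, permeabilized with Triton X-100, immunolabeled for phospho-c-Jun with Hoechst 33342; HCS fluorescence imaging, bidirectional fit versus DMSO.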

Assay [8] in a line: APR_HepG2_p53Act_72hr: Apredica 72-hour HepG2 Assay for p53 Activation (AID 2282923).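 Further: average cellular p53 protein immunofluorescence intensity in HepG2 cells.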 As to conditions: high-content imaging, actives raise or lower the signal. The procedure, abridged: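 HepG2 monolayers receive test compounds in duplicate at ten concentrations (0.39 through 200 uM) for 72 hr. They are then formaldehyde-fixed, antibody-labelled for p53, Hoechst-stained and imaged, with activity fitted bidirectionally versus DMSO.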

The nature of assay [9]: APR_HepG2_MitoMass_72hr: Apredica 72-hour HepG2 Assay for Mitochondrial Mass (AID 2282924).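 Further: MitoTracker Red CMXRos stain intensity per cell imaged as mitochondrial mass.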 The following applies: high-content imaging, actives raise or lower the signal. Summed up: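 HepG2 cells were exposed for 72 hr to compounds at 0.39–200 uM (ten concentrations, duplicate, 0.5% v/v DMSO final). Live cells were stained with 250 nM MitoTracker Red CMXRos for 30 min, then fixed in 3.7% formaldehyde and imaged by HCS fluorescence.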

Broadly, the AC50 is the concentration giving half of the maximal activity seen. As to `Nc1ccccc1N`, the AC50 in [1] is 9.57 µM (active); in assay [3], 14.2 µM (active); in assay [5], 45.8 µM (active); in assay [6], 59.9 µM (active); in assay [8], 18.9 µM (active); in assay [9], 16.2 µM (active). Also, the call in [2], in assay [4] and in assay [7] was inactive.

For the compound `CCCCCCCCCCCCCCCC`, the call in assay [1], in [2], in [3], in assay [4], in assay [5] and in [6] was inactive. Further, the outcome in assay [7], in [8] and in assay [9] was inactive.

For the compound `CC(=O)OCCOCCOCCOC(C)=O`, the call in assay [1], in [2], in [3], in [4], in [5] and in assay [6] was inactive. The outcome in assay [7], in assay [8] and in assay [9] was inactive.

Regarding `CCCCOC(=O)CCCCCCCCC(=O)OCCCC`, the call in [1], in assay [2], in assay [3], in assay [4], in assay [5] and in [6] was inactive. Also, the outcome in assay [7], in assay [8] and in assay [9] was inactive.

Turning to `Cc1cccc(Nc2cc(Cl)nc(SCC(=O)O)n2)c1C`, the compound was called inactive in [1], in assay [2], in [3], in assay [4], in [5] and in [6]. For the same compound, the compound was classed as inactive in assay [7], in [8] and in assay [9].

On to `O=C(OCCCCCOC(=O)c1ccccc1)c1ccccc1`, for which the AC50 in assay [1] was 100 µM (active). Further, the compound was classed as inactive in [2], in assay [3], in assay [4], in [5], in assay [6] and in assay [7]. The compound was called inactive in assay [8] and in assay [9].

With `CNC(=O)[C@H]1O[C@@H](n2cnc3c(NCc4cc(Cl)ccc4OCc4cc(C)no4)ncnc32)[C@H](O)[C@@H]1N`, the outcome in assay [1], in assay [2], in [3], in assay [4], in [5] and in assay [6] was inactive. For the same compound, the result in [7], in assay [8] and in assay [9] was inactive.

Consider `Oc1ccc2c(c1)OC[C@@H](N1CCC(O)(c3ccc(F)cc3)CC1)[C@H]2O`, for which the call in assay [1], in assay [2], in [3], in assay [4], in assay [5] and in [6] was inactive. Further, the result in assay [7], in assay [8] and in assay [9] was inactive.

On to `CCCCC(CC)COC(=O)CC(C(=O)OCC(CC)CCCC)S(=O)(=O)O` (stereo unspecified), for which the AC50 in assay [1] is 141 µM (active); in assay [2], 112 µM (active); in assay [3] it was 80.8 µM (active); in assay [5], 102 µM (active); in assay [8] it was 103 µM (active). In addition, the compound was classed as inactive in assay [4], in assay [6], in [7] and in assay [9].

As for `CC(C)c1ccc(C(=O)N=C(N)N)cc1S(C)(=O)=O`, the result in [1], in assay [2], in assay [3], in assay [4], in assay [5] and in assay [6] was inactive. Also, the compound was called inactive in assay [7], in [8] and in assay [9].

Regarding `Cc1c(C(=O)O)c(O)cc2c1C(=O)c1c(O)c([C@@H]3O[C@H](CO)[C@@H](O)[C@H](O)[C@H]3O)c(O)c(O)c1C2=O`, the call in assay [1], in assay [3], in assay [4], in assay [5], in [6] and in [7] was inactive. Besides, the compound was called inactive in assay [8] and in assay [9]. Also, the AC50 in assay [2] was 40.9 µM (active).

Turning to `O=C(O)Cc1ccccc1Nc1c(Cl)cccc1Cl`, in [1], the AC50 was 107 µM (active). Further, the compound was classed as inactive in assay [2], in [3], in assay [4], in [5], in assay [6] and in assay [7]. For the same compound, the compound was classed as inactive in assay [8] and in [9].

As to `CN[C@H]1CC[C@@H](c2ccc(Cl)c(Cl)c2)c2ccc(S(N)(=O)=O)cc21`, the AC50 in assay [1] was 6.85 µM (active); in assay [3], 3.89 µM (active); in [4], 12.1 µM (active); in [5] it was 100 µM (active); in assay [6] it was 123 µM (active). Further, the result in [2], in assay [7], in assay [8] and in [9] was inactive.

Turning to `Cc1nc(-c2ccc3c(c2)CCN(CCC2CCC(NC(=O)/C=C/c4ccc(F)cc4)CC2)CC3)no1` (stereo unspecified), the compound was classed as inactive in assay [1], in [2], in assay [4], in assay [5], in assay [7] and in [9]. The figures for the AC50 in assay [3], in [6] and in assay [8] were 24.2 µM (active), 16.2 µM (active) and 23.8 µM (active), respectively.

`NCCO`: the call in assay [1], in assay [2], in assay [3], in assay [4], in assay [5] and in assay [6] was inactive. Moreover, the compound was called inactive in [7], in assay [8] and in assay [9].

For the compound `Cc1cccc(C)c1O`, the call in assay [1], in assay [2], in assay [3], in assay [4], in [5] and in [6] was inactive. Moreover, the outcome in [7], in assay [8] and in assay [9] was inactive.

In the case of `COc1cc(-c2nc(NC(=O)c3cc4cc(C)cc(C)c4n3CC(=O)O)sc2CCC2CCCCC2)c(OC)cc1Cl`, the AC50 in assay [1] was 26.4 µM (active); in assay [3] it was 41.1 µM (active); in [4], 25.2 µM (active); in assay [5], 38.9 µM (active); in [7], 48.8 µM (active); in [9], 78.6 µM (active). Moreover, the call in assay [2], in [6] and in [8] was inactive.

In the case of `O=c1c(O)c(-c2ccc(O)c(O)c2)oc2cc(O)cc(O)c12`, the values for the half-maximal activity concentration (AC50) in assay [1], in assay [5] and in [9] were 22.6 µM (active), 48.6 µM (active) and 7.83 µM (active), respectively. Moreover, the result in [2], in [3], in [4], in [6], in [7] and in assay [8] was inactive.

As for `CCCCCCCCCCC`, the compound was called inactive in [1], in assay [2], in assay [3], in assay [4], in [5] and in assay [6]. Further, the result in assay [7], in assay [8] and in assay [9] was inactive.

As to `COCCOCCOC`, the call in [1], in assay [2], in assay [3], in [4], in assay [5] and in [6] was inactive. In addition, the compound was called inactive in assay [7], in assay [8] and in assay [9].

On to `COc1cc(S(=O)(=O)O)c(C)cc1N=Nc1c(O)ccc2cc(S(=O)(=O)O)ccc12`, for which the compound was classed as inactive in assay [1], in assay [2], in assay [3], in [4], in [5] and in assay [6]. Besides, the compound was classed as inactive in assay [7], in [8] and in assay [9].

For the compound `Cc1cc(NC(=O)C(=O)O)cc(C)c1Oc1ccc(O)c2c1CCC2`, the compound was classed as inactive in assay [1], in assay [2], in assay [3], in assay [4], in assay [5] and in assay [6]. Moreover, the outcome in assay [7], in assay [8] and in [9] was inactive.

Turning to `Cc1nc(C)nc(N2C[C@@H](C)N(c3ccnc([C@@H](C)O)n3)[C@@H](C)C2)n1`, the result in assay [1], in assay [2], in assay [3], in [4], in [5] and in assay [6] was inactive. The result in assay [7], in assay [8] and in assay [9] was inactive.

For `COc1cc(C=O)ccc1O`, the compound was called inactive in assay [1], in assay [2], in [3], in [4], in assay [5] and in [6]. Besides, the outcome in assay [7], in assay [8] and in assay [9] was inactive.
